# GALR2 ag = GALR2 receptor agonists, primary screen, cell-based; Galanin receptor type 2 (Homo sapiens), O43603; GALR2-expressing cells, agonist activation read-out; AID 803, 2007; actives 0.48% (n = 140,000); activation, % (test concentration not listed); in the data active means activation above about 5%, passing the limit was not always enough;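 further: 0% = vehicle buffer wells and 100% = reference agonist at full effect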
# S1P2 ag = S1P2 receptor agonists, primary screen, cell-based. actives 0.46% (n = 97,000). S1P2-expressing cell line, agonist reporter read-out. activation, % at 4.5 µM. Sphingosine 1-phosphate receptor 2 (Homo sapiens), O95136; in the data active means activation above about 16%;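 further: 0% = vehicle low control and 100% = maximal reference agonist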
# Target sequence (O95136 whole entry, looked up): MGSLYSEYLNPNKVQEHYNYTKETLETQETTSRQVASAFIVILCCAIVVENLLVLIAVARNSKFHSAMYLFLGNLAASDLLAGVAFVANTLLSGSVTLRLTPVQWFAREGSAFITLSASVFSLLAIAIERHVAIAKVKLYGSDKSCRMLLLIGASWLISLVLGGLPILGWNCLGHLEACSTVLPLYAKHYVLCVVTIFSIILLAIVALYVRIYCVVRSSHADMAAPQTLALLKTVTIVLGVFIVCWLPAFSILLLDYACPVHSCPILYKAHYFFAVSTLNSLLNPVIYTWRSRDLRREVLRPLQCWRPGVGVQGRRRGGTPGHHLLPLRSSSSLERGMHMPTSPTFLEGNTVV
# S1P2 blocker = human S1P2 receptor antagonists, primary screen, cell-based; cell-based S1P2 antagonist assay, inhibition at 5 uM; inhibition, % at 5 µM; actives 0.21% (n = 97,000); in the data active means inhibition above about 45%;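 further: CRE beta-lactamase reporter cells expressing human S1P2 stimulated with S1P; 0% = agonist at EC80 alone and 100% = agonist plus reference antagonist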
# GALR2 antag = GALR2 antagonists in receptor-expressing cells, primary screen. Galanin receptor type 2 (Homo sapiens), O43603. antagonist mode. inhibition, % at 4 µM. actives 0.39% (n = 140,000). AID 828, 2007; in the data active means inhibition above about 27%;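 further: cells stimulated with galanin 1-16 at roughly its EC80; 0% = agonist challenge control and 100% = basal control without agonist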
# Starred values were filed as active, the others as inactive; nt = no result given. Shown are actives, neighbours in structure and some others; about 1.2% of the full set was active somewhere.
SMILES,GALR2 ag,S1P2 ag,S1P2 blocker,GALR2 antag
CCC(=O)Oc1ccc(C(=O)Nc2c[nH]c(=O)[nH]c2=O)cc1,-0.5,nt,nt,-1.3
CCN(CC)c1ccc2c(Cl)c(Br)c(=O)oc2c1,0.1,-17.5,103.0*,76.4*
Cc1ccc(N=c2oc3cc(O)ccc3cc2C(N)=O)cc1,42.5*,17.2*,-1.7,-16.0
CC(C)Oc1ccc(/C(O)=C2/C(=O)C(=O)N(CCN(C)C)C2c2cccs2)cc1 (stereo unspecified),-1.4,nt,nt,8.3
Cc1ccc(-c2cc(-c3ccc(F)cc3)c(C#N)c(N)n2)o1,3.7,nt,nt,1.4
N=c1c(C(=O)NCc2ccc(F)cc2)cc2c(=O)n3ccccc3nc2n1CCCN1CCOCC1,9.7*,nt,nt,-16.8
CCCN(CC1CC1)c1nc(N)c(C#N)c(CC#N)c1C#N,-0.9,16.5*,-34.8,-8.1
CCc1cc(=O)oc2cc(OCC(=O)O)c(Cl)cc12,-1.3,20.9*,-6.8,-5.5
Cc1ccc(NC(=O)Cc2nn(C)c(=O)c3ccccc23)cc1F,-0.5,-3.2,66.8*,21.3
CSc1cc(-c2ccc(Cl)cc2)n(Cc2ccccc2)c(=O)c1C#N,438.3*,-8.2,-18.8,-3.2
CCOC(=O)Cc1c(C)c2ccc(N(CC)CC)cc2oc1=O,18.9*,20.3*,-6.4,-4.0
Cc1nn(-c2cccc(Cl)c2)c(Cl)c1/C=N/NC(=O)c1cccs1,5.0*,nt,nt,-2.8
CCOc1ccc2cc(/C=C/C(=O)c3ccco3)c(Cl)nc2c1,0.5,-9.2,30.5,32.0*
CSc1ccccc1N=CC1=C(O)CC(C)(C)CC1=O,-1.4,-4.2,21.7,35.6*
Cc1ccc(-c2nc(CSCC(=O)NCCN3CCN(Cc4ccccc4)CC3)c(C)o2)cc1,-2.0,-6.3,47.1*,9.8
O=C(c1ccccc1)N1CCN(c2ncnc3sc4c(c23)CCC4)CC1,-0.3,-8.3,30.7,19.8
CN(C)c1ccc(-c2nn3c(-c4ccc(Cl)cc4Cl)nnc3s2)cc1,6.0*,nt,nt,-1.1
c1ccc2[nH]c(CSc3ncnc4c3oc3ccccc34)nc2c1,0.7,31.6*,-28.0,4.4
Oc1cccc(C(=S)N2CCN(Cc3ccccc3)CC2)c1,-1.3,56.0*,12.4,-0.1
OC(CNCCC1C=Nc2ccccc21)Cn1c2ccc(Cl)cc2c2cc(Cl)ccc21 (stereo unspecified),3.7,nt,nt,2.4
COc1ccc(S(=O)(=O)N2CCN(c3ccc4nnc(-c5ccc(F)cc5)n4n3)CC2)cc1,0.6,-6.9,47.9*,-3.6
N=c1c(-c2nc3ccccc3[nH]2)cc(C(=O)c2cccs2)nn1-c1ccccc1,-2.8,21.6*,-24.8,1.0
CCOc1ccc(S(=O)(=O)Nc2ccccc2C(=O)NCC2CCCO2)cc1 (stereo unspecified),-3.2,-6.4,16.9,3.7
CCC(=O)N1CCc2cc(S(=O)(=O)NC(Cc3ccccc3)C(=O)NC3CCCCC3)ccc21 (stereo unspecified),-2.2,nt,nt,17.1
COc1ccc(N=c2oc3cc(O)ccc3cc2C(=O)NCC2CCCO2)cc1 (stereo unspecified),15.6*,18.1*,-43.2,-25.8
SMILES,GALR2 ag,S1P2 ag,S1P2 blocker,GALR2 antag
CCCc1nc2ccccc2c(C(=O)OCC(=O)Nc2cccc(S(=O)(=O)N3CCOCC3)c2)c1CC,-1.0,19.2*,-9.8,9.3
O=C(/C=C/c1ccccc1)N1CCN(CCN2C(=O)c3cccc4cccc(c34)C2=O)CC1,0.6,nt,nt,4.1
O=C(c1cc2ccccc2oc1=O)N(c1ccc(Cl)cc1)C1C=CS(=O)(=O)C1 (stereo unspecified),0.8,nt,nt,17.6
COc1cc2c(cc1OC)C(c1ccc(-c3cc(Cl)ccc3Cl)o1)=NCC2,-0.1,38.6*,-55.1,-9.2
CCCN(CCC)c1nc(N)c(C#N)c(CC#N)c1C#N,0.1,16.4*,-41.7,-7.9
CCc1cccc2sc(NC(=O)c3ccc(N4C(=O)CCC4=O)cc3)nc12,-0.2,nt,nt,4.4
Cc1nn(-c2ccccc2)c(N2CCCC2)c1/C=N/n1cnc2scc(-c3ccccc3)c2c1=O,-1.6,-8.8,22.6,-5.0
Cc1cc(Cl)c(OCCCCNC(C)(C)C)c(Br)c1,-0.2,nt,nt,-2.9
CCOc1ccc(CC(=O)N2N=C(C)CC2(O)C(F)(F)F)cc1 (stereo unspecified),-0.2,nt,nt,-10.4
COC(=O)c1sccc1NC(=O)CSc1ccccc1NS(=O)(=O)c1ccc(Br)cc1,-0.7,-3.7,14.3,7.4
CS(=O)(=O)N(CCc1ccccc1)CC(=O)N1CCN(c2ccc(F)cc2)CC1,-1.9,-4.9,-5.2,5.2
COc1ccccc1CCNCc1ccc(OC)c(OCc2ccccc2)c1,-0.7,-4.5,47.7*,17.6
CCc1cc2c(CN3CCN(CC)CC3)cc(=O)oc2cc1O,4.9*,3.9,12.9,2.5
CCc1ccc(N2C(=O)CC(N(CC3CCCO3)C(=O)/C=C/C(=O)O)C2=O)cc1 (stereo unspecified),0.4,nt,nt,-4.4
O=C1Nc2ccccc2N(O)N1c1ccc(S(=O)(=O)N2CCOCC2)cc1,-2.6,nt,nt,-1.8
CCSc1ccc(-c2nn(-c3ccccc3)cc2/C=C(/C#N)C(=O)NCCCOC)cc1,5.9*,nt,nt,0.4
COc1ccc2c(c1)c1nnc(SCC(=O)N3C(C)CCCC3C)nc1n2C (stereo unspecified),0.5,19.4*,-1.1,-20.2
Cc1cc(NC(=O)CN2C(=O)NC3(CCC(C)CC3)C2=O)no1 (stereo unspecified),-1.1,nt,nt,13.5
C/C(N)=C(/C#N)C(=O)CSc1nc2ccccc2c(=O)n1CCCOC(C)C,5.6*,nt,nt,-7.2
COc1ccc(Cn2c(-c3ccc(C)cc3)nc3c(c(=O)c4ccccc4n3C)c2=O)cc1,5.1*,nt,nt,-8.2
O=C1C2C3C=CC(CO)(O3)C2C(=O)N1c1ccccc1-c1ccccc1 (stereo unspecified),-0.9,nt,nt,75.6*
Cc1ccc(CNc2nc(C)nc3sc4c(c23)CCC4)cc1,-1.8,-6.3,14.3,3.2
Cc1ccc(OCc2nnc(SCC(=O)Nc3nccs3)n2-c2ccccc2)cc1C,-0.8,-2.1,-15.9,-8.7
CC1(C)CC(=O)C(C=Nc2ccc3[nH]ncc3c2)=C(O)C1,-1.8,-4.8,23.5,7.4
Cc1ccc(-c2nn3c(C)nnc3s2)cc1NC(=O)c1ccc(-c2ccc(Cl)cc2Cl)o1,6.8*,nt,nt,-2.6
SMILES,GALR2 ag,S1P2 ag,S1P2 blocker,GALR2 antag
COc1ccc2c(CC(=O)NCc3ccc4c(c3)OCO4)coc2c1,-1.9,-1.3,-4.2,0.0
CCN(CC)c1ccc(-c2nn3c(-c4ccccc4OC)nnc3s2)cc1,6.8*,3.6,2.6,11.3
CC(C)n1c(=NC(=O)c2ccco2)c(C#N)cc2c(=O)n3ccccc3cc21,6.3*,nt,nt,0.1
CCn1c2ccccc2c2nc3cc(OC)c(OC)cc3nc21,1.3,23.1*,-37.5,-5.5
Cc1cc(C)n(CCc2nc3c4ccccc4n(CC#N)c(=O)n3n2)n1,-0.1,29.4*,-24.2,-12.6
O=[N+]([O-])c1cccc(-c2nc(-c3ccncc3)no2)c1,-1.1,35.6*,4.3,-0.1
COc1cc(C(=S)N2CCCC2)cc(Cl)c1OCC(=O)Nc1ccc(C)cc1C,-1.8,nt,nt,-1.1
CN(C)c1ccc(/C=C2\SC(=O)N(CC(O)Cn3c4ccccc4c4ccccc43)C2=O)cc1 (stereo unspecified),-1.1,nt,nt,-4.7
COc1nnc(-c2ccc(N3CCCCC3)c(NC(C)=O)c2)c2ccccc12,0.2,-5.5,6.7,5.1
